Screens as filed in PubChem BioAssay.
A selection: hits, their analogues and other compounds. The true share with any hit is near 1%.
EphB4 antag: antagonists of human EphB4-ephrin-B2 interaction; 97,000 tested, 0.15% active; EphB4 LBD / TNYL-RAW-Alexa532 peptide, fluorescence polarization; inhibition, % at 7 µM; P54760;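 active = inhibition above the screen-wide mean inhibition plus 3 SD, cut at about 15% in these data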;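 note: 0% = DMSO wells and 100% = excess unlabeled TNYL-RAW peptide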
PLK1 PBD inh: blocks phosphopeptide binding to human Plk1 polo box domain | Plk1 PBD phosphopeptide binding, fluorescence polarization | inhibition, %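 (tested at about 20 µM)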 | 97,000 tested, 0.13% active; in the data active = inhibition above about 34%, passing the limit was not always enough
Target sequence (P53350 whole entry, looked up, the tested form may be a part): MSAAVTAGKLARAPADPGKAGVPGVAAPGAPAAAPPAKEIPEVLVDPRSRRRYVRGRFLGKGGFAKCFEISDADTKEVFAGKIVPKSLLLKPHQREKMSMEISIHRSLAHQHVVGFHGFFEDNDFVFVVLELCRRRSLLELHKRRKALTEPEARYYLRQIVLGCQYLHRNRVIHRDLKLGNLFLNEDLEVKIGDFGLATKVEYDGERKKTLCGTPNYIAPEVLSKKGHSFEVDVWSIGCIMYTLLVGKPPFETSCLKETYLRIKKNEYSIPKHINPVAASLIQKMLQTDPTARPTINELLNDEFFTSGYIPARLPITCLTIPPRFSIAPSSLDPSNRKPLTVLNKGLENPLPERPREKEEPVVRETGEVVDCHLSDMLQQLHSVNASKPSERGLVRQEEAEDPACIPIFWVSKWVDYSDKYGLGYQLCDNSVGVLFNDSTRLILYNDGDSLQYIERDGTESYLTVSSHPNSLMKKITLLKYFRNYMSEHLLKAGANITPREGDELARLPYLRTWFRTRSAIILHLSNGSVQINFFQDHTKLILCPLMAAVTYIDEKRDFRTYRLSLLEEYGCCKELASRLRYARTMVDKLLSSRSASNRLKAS
sEH activator: activators of human soluble epoxide hydrolase. purified human sEH enzymatic activity, activator screen. activation, % at 2 µM. 91,000 tested, 0.04% active. AID 717; in the data active = activation above about 37%
PLK1 kinase inh: PLK1 (human) kinase inhibition; P53350; recombinant PLK1 kinase, TR-FRET peptide phosphorylation; inhibition, % at 10 µM; 97,000 tested, 0.53% active;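 active = inhibition of 50% or more in the single-concentration screen; inactive = inhibition below 50%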;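 note: 0% = DMSO max control and 100% = H-89 dihydrochloride min control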
sEH inhibitor: blocks human soluble epoxide hydrolase activity; P34913; recombinant human sEH enzymatic activity assay; inhibition, % at 2 µM; 91,000 tested, 0.34% active; AID 707; in the data active = inhibition above about 80%
PLK1 confirm: PLK1 (human) kinase inhibition, confirmed. shares compounds with PLK1 kinase inh. inhibition, % at 10 µM. AID 744. recombinant PLK1 kinase, TR-FRET peptide phosphorylation. 210 tested, 20% active;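 active = inhibition at or above 50% in each of two repeat confirmation tests; inconclusive = one repeat below 50% inhibition, the other above; inactive = both repeats at or below 50% inhibition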;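 note: 0% = DMSO max control and 100% = H-89 kinase-blocked min control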
TR-FRET interf: interferes with the Plk1 assay readout, not true inhibition; 210 tested, under 10 active; AID 756; inhibition (interference), % at 10 µM; Plk1 TR-FRET assay interference, compound added post-reaction; shares compounds with PLK1 kinase inh;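 active = both duplicate runs show 50% or greater inhibition; inconclusive = only one duplicate run shows over 50% inhibition; inactive = both runs show under 50% inhibition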;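 note: 0% = DMSO max control and 100% = H-89 min control inhibited reaction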
PBD redox DR: generates H2O2 by redox cycling, flagging false Plk1 PBD hits | shares compounds with PLK1 PBD inh | redox cycling H2O2 generation, DTT, counter-screen | EC50, µM | 120 tested, under 10 active; call rule not given here
Active calls of the source: *; ? = inconclusive; . = no result given.

SMILES	EphB4 antag	PLK1 PBD inh	sEH activator	PLK1 kinase inh	sEH inhibitor	PBD redox DR	others
COc1cc(OC)cc(C(=O)NCCCN2CCOCC2)c1	-4.5	52.8*	6.5	-8.7	-5.9	>50
O=C(NCc1ccc2c(c1)OCO2)Oc1ccccc1	-0.4	17.5	.	83.4*	.	.	PLK1 confirm=-1.5;TR-FRET interf=-53.1
CCOC(=O)N1CCC(NC(=O)C2CCCN(Cc3nc(-c4cccc(Cl)c4)oc3C)C2)CC1 (stereo unspecified)	2.1	0.3	-22.5	21.9	25.2	.
O=C1C(C2=C(O)c3ccccc3C2=O)=Nc2ccccc21	-5.2	66.3*	-6.5	23.4	7.4	29.1*
Cc1cccc(Cn2c(N3CCCCC3C)nc3c2c(=O)[nH]c(=O)n3C)c1 (stereo unspecified)	2.7	-24.4	.	83.0*	.	.	PLK1 confirm=4.7;TR-FRET interf=-50.0
NC(=O)c1ccc(C(F)(F)F)n(Cc2cccc(Cl)c2)c1=O	-11.3	24.1	-2.7	75.5*	3.4	.	PLK1 confirm=62.1*;TR-FRET interf=-56.0
Cc1ccc(C(=O)c2coc3ccc(O)c(CN4CCN(C)CC4)c23)cc1	1.2	-0.1	8.6	-4.9	-10.2	.
Cc1ccc(C2CC(c3ccccc3)=NN2C(=S)Nc2ccccc2)o1 (stereo unspecified)	1.6	-13.2	-5.8	-12.6	7.0	.
O=S(=O)(NCc1ccccc1)c1ccc(Cl)cc1	14.0	-0.7	6.3	-2.0	-9.5	.
O=C(O)CCc1ccc(-c2cccs2)n1-c1ccc(C(=O)O)cc1	-8.0	-24.5	.	95.9*	.	.	PLK1 confirm=0.8;TR-FRET interf=-45.7
CCCSc1nc(N2CCOCC2)c2c(c1C#N)CCCC2	4.4	50.6*	-9.1	-14.0	8.8	>50
CCN(CC)S(=O)(=O)c1ccc(NC(=O)C(OC)c2ccccc2)cc1 (stereo unspecified)	-1.6	1.6	-37.1	-1.4	35.8	.
Cn1c(=O)c2c(ncn2CCCc2ccccc2)n(C)c1=O	-0.9	51.4*	-0.3	-10.6	-0.9	>50
O=C(Nc1ccccc1-c1nnc(SCc2ccccc2Cl)o1)c1ccccc1	3.9	-2.2	10.8	-9.6	-10.3	.
CCNC(=O)NC(=O)C(C)OC(=O)c1cccnc1SC (stereo unspecified)	-7.5	50.6*	.	-3.1	.	>50
Cc1cccc(Cn2c(N3CCc4ccccc4C3)nc3c2c(=O)[nH]c(=O)n3C)c1	-2.1	16.7	3.1	-2.9	-5.0	.
COC(=O)[C@H](C)NC(=O)Nc1cc(Cl)ccc1C	1.4	-1.0	7.3	-8.8	-7.5	.
CCc1noc(C)c1C(=O)N1CCOCC1	5.8	40.6*	-4.2	-5.2	1.8	>50
O=C(O)C1CCCCC1C(=O)Nc1ccc2c(c1)OCCO2 (stereo unspecified)	-8.2	52.0*	.	-8.2	.	>50
CC(=O)N(/N=C1\Sc2ccccc2C1=O)c1cccc(C)c1	-5.6	76.7*	-9.2	-10.9	11.7	>50
CCC(C)[C@H](NC(=O)NC1CCN(Cc2ccccc2)CC1)C(=O)OC (stereo partly specified)	-3.0	29.3	0.8	0.9	0.4	.
Cc1ccc(CNC(=O)c2cc3c(=O)n(C)c4ccccc4c3n2C)cc1	-7.3	62.0*	.	-71.2	.	>50
CCCCCC(C)n1[nH]c(=O)c2c(C)cc(C)nc21 (stereo unspecified)	-0.6	12.1	.	85.6*	.	.	PLK1 confirm=2.3;TR-FRET interf=-48.2
CCn1cnc2sc(C(=O)N3CCN(c4ccc(OC)cc4)CC3)c(C)c2c1=O	-0.7	44.8*	18.7	-4.5	-17.9	>50
O=C(c1ccc(F)cc1)N1CCN(c2cc(=O)[nH]nc2-c2ccccc2)CC1	-1.1	-10.9	-9.4	125.2*	11.5	.	PLK1 confirm=-11.7;TR-FRET interf=-52.6
SMILES	EphB4 antag	PLK1 PBD inh	sEH activator	PLK1 kinase inh	sEH inhibitor	PBD redox DR	others
CC1Cc2ccccc2N1C(=O)Cn1cc([N+](=O)[O-])cn1 (stereo unspecified)	-2.8	33.1	18.7	-11.1	-15.7	.
O=C(NC(NC(=S)Nc1ccc(Cl)cc1Cl)C(Cl)(Cl)Cl)c1cccc([N+](=O)[O-])c1 (stereo unspecified)	-3.4	55.8*	-7.4	-1.8	5.5	>50
CCOC(=O)c1c(C)oc2c1c(C(c1cccnc1)N1CCOCC1)c(O)c1ccccc12 (stereo unspecified)	2.1	-13.8	.	-2.3	.	.
CCOC(=O)c1c(-c2ccncc2)csc1N	-7.0	6.9	-1.5	70.2*	-0.4	.	PLK1 confirm=65.7*;TR-FRET interf=-48.7
CCOC(=O)CSc1n[nH]c(-c2ccco2)n1	-2.4	12.4	19.3	-6.0	-20.3	.
CN1CCN(CCCNC(=O)c2cn(C)c3ccc(S(=O)(=O)N(C)C)cc3c2=O)CC1	-4.9	-6.6	-10.1	-13.0	12.1	.
O=C(NCCN1C(=O)C2C3C=CC(C3)C2C1=O)Nc1ccc(Br)cc1 (stereo unspecified)	-2.9	8.4	.	71.7*	.	.	PLK1 confirm=-4.7;TR-FRET interf=-47.3
Cc1oc(-c2ccc(Cl)cc2)nc1CN1CCCC(C(=O)NCCCN2CCCC2=O)C1 (stereo unspecified)	1.8	-33.5	.	73.1*	.	.	PLK1 confirm=-10.2;TR-FRET interf=-55.6
CCOC(=O)C1CCN(C(=O)CN(c2ccc(OC)cc2)S(=O)(=O)c2c(C)noc2C)CC1	4.2	13.5	-1.7	-23.2	3.9	.
O=C1Nc2ccc([N+](=O)[O-])cc2C1(O)N1CCCCC1 (stereo unspecified)	0.1	56.8*	0.8	-13.9	2.3	>50
O=c1[nH]c(SCc2nc3c(cnn3-c3ccccc3)c(=O)[nH]2)nc2ccccc12	-2.4	23.6	12.8	17.7	-12.9	.
Cc1cccc(C)c1NC1=NC(=S)N(c2ccccc2)C12CCOC(C)(C)C2 (stereo unspecified)	8.3	111.5*	-8.3	-3.5	11.2	>50
Cc1ccccc1-c1nc(-c2cccnc2)no1	2.8	-36.8	-8.8	95.7*	7.5	.	PLK1 confirm=-0.6;TR-FRET interf=-60.7
COc1ccc(S(=O)(=O)N(CC(=O)N/N=C/c2cccs2)c2cc(C)cc(C)c2)cc1OC	3.1	-20.1	-1.5	0.4	0.5	.
COc1ccc(-c2nc(CS(=O)CC(=O)NCc3ccc4c(c3)OCO4)c(C)o2)cc1 (stereo unspecified)	-6.7	3.3	0.3	-10.8	-1.3	.
O=C(CSCc1ccc(Br)cc1)N1CCOCC1	7.6	4.1	-4.4	0.8	4.6	.
CCn1c(SCC(N)=O)nnc1-c1ccc(S(=O)(=O)N2CCN(C)CC2)cc1	0.2	44.1*	-11.8	-11.2	11.9	>50
COc1ccccc1Nc1nc(N)nc(CN2CCOCC2)n1	-1.5	23.4	.	72.2*	.	.	PLK1 confirm=-8.2;TR-FRET interf=-51.8
COc1ccc(OC)c(NC(=O)CSc2ncnc3c2cnn3-c2ccccc2Cl)c1	6.3	-21.3	0.0	-16.1	2.4	.
C[N+]1(CC(=O)Nc2ccccc2Cl)CCN(C(=O)c2cccs2)CC1	5.8	-2.4	1.3	-5.4	-3.2	.
COc1cc2c3nnc(-c4ccc(F)cc4)c-3cn(Cc3ccccc3)c2cc1OC	2.6	-35.3	-6.8	-16.5	5.9	.
O=C(Nc1cc2c3c(c1)C1CCCC1CN3CC1CCCC21)c1ccccc1 (stereo unspecified)	13.3	-19.7	-12.4	-8.0	14.4	.
COC(=O)CNC(=O)C12CC3(C)CC(C)(CC(C)(C3)C1)C2	2.7	33.4*	-0.1	-9.2	2.3	>50
O=c1[nH]cc(COCc2ccccc2)c(=O)[nH]1	2.8	45.9*	-3.5	-7.1	5.8	>50
C=CCOc1ccc2ccccc2c1CNc1ncn[nH]1	1.6	7.5	-2.4	-7.6	5.0	.
CCCN1C(=O)c2cc(C(=O)NC3CCCCCC3)ccc2C1O (stereo unspecified)	-7.4	-10.0	-12.4	4.7	11.6	.
